The source of these data is ChEMBL document CHEMBL4513146, “CO-ADD screening of Karazin Kharkiv National University (Ukraine) compounds”.

Structures are written as SMILES. Measured potencies and affinities stand elsewhere.

The subject of one test is Staphylococcus aureus. Conditions: Concentration 32 ug.mL-1;; ASSAY_TEST Inhibition of Bacterial Growth; detection method Absorption (OD600); MEDIA CAMHB; plate type 384well; NBS; CORNING #3640; time 18 hr.
The test system of another test is Escherichia coli. The settings on record: Concentration 32 ug.mL-1;; ASSAY_TEST Inhibition of Bacterial Growth; detection method Absorption (OD600); MEDIA CAMHB; plate type 384well; NBS; CORNING #3640; time 18 hr.

Take `Cc1nnc2ccc(S(=O)(=O)N(Cc3cc(F)cc(F)c3)c3ccc(F)cc3)cn12`: the Inhibition (usually the change of the read-out against control, counted positive when it falls) with Staphylococcus aureus is listed as 1.57%; with Escherichia coli it was -3.09%.
In the case of `O=c1c2nn(Cc3ccc(F)cc3)c(=O)n2ccn1-c1ccccc1`, the Inhibition with Staphylococcus aureus is on record as 14.99%; in the test with Escherichia coli, -4.05%.
As for `Cc1ccc(CN(c2ccccc2)S(=O)(=O)c2ccc3nncn3c2)cc1`, the Inhibition is 12.66% in the test on Staphylococcus aureus and -4.44% with Escherichia coli.
As to `CCOc1ccc(-n2ccn3c(SCC(=O)c4ccc(OC)c(OC)c4)nnc3c2=O)cc1`, the Inhibition is 21.02% with Staphylococcus aureus and 1.32% with Escherichia coli.
For `O=C(Cn1nc2c3cc(-c4ccc(Cl)cc4)nn3ccn2c1=O)NCc1ccccc1` the same measures were 12.1% and 4.95%.
For `COc1ccc(-c2cc3c4nn(CC(=O)Nc5cccc(C)c5)c(=O)n4ccn3n2)cc1` the same measures were 1.22% and -1.93%.
`CC(=O)c1ccc(NC(=O)Cn2nc3ccc(-c4ccc(C)c(C)c4)nn3c2=O)cc1`: the figures for the Inhibition with Staphylococcus aureus and with Escherichia coli were 9.12% and -4.24%, respectively.
On to `COc1ccc(-c2cc3c4nn(CC(=O)Nc5ccc6c(c5)OCO6)c(=O)n4ccn3n2)cc1`, for which the Inhibition is recorded as 8.96% with Staphylococcus aureus and 6.89% in the test on Escherichia coli.
On to `O=C(Cn1nc2ccc(Sc3ccccc3)nn2c1=O)Nc1ccc(F)c(Cl)c1`, for which the Inhibition in the test on Staphylococcus aureus was 8.3%; with Escherichia coli it was -2.75%.
On to `O=c1n(Cc2c(F)cccc2Cl)nc2ccc(-c3ccccc3)nn12`, for which the values for the Inhibition with Staphylococcus aureus and in the test on Escherichia coli were 7.33% and 0.7%, respectively.
For `COc1ccc(-c2cc3c4nn(CC(=O)Nc5cccc(C(C)=O)c5)c(=O)n4ccn3n2)cc1` the same measures were -6.93% and -6.63%.
As to `O=C(Cn1nc2c(N3CCOCC3)nccn2c1=O)Nc1ccc(Br)cc1F`, the Inhibition in the test on Staphylococcus aureus is reported as 13.39%; with Escherichia coli it was 2.9%.
